This passage reports Potency results from PubChem BioAssay (NCATS).

Molecules are shown by their SMILES. Records with an inconclusive call do not appear. Calls of active or inactive are those of the source. Calls follow the shape of the dose curve; as a rule, active = well fitted cell-killing curve with a large enough effect; inconclusive = small, poorly fitted or top-dose-only effect, or effect the other way; inactive = no such curve, though single readings can be large or run the other way. Starred links: 1 amine or outer side, 2 acyl side, 3 side chain; linkers in the order of their positions; H or OH if unused. Positions of bridges follow the written chain, without caps; N, C: chain ends. Non-standard residues stand in square brackets, D forms with d. Residues, ends and D or L forms follow the SMILES beside them. Chains are numbered I, II in the order given. Actinocin(9to1) = Cc1c2oc3c(C)ccc(C(=O)[*:1])c3nc-2c(C(=O)[*:2])c(N)c1=O; NMeV = CN[CH](C(=O)O)C(C)C; Sar = CNCC(=O)O
Potency is read from the fitted curve at half-maximal effect.

The assay in a line: Quantitative High-Throughput drug screen in 47 multiple myeloma cell lines against the NCATS MIPE library collection: ARD_JJKsccE7 cell viability assay (AID 1918929). The settings on record: ARD myeloma cell line viability, CellTiter-Glo, 48 h; series mostly up to 45.8 µM. Summed up:
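CellTiter-Glo luminescence (ATP) after 48 h compound exposure, 37C/5% CO2; 500 cells/well; MIPE 4.0 approved/investigational drugs pinned in; DMSO = 100%, media only = 0% viability.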
In general terms: In ATP-based viability assays light output follows the ATP content of the culture.
As for `N#Cc1cc(NC(=O)Nc2nnc(-c3ccncc3)s2)ccc1-c1cn[nH]c1`, the Potency result is “inactive”.

Regarding `Cc1cnc(NC(=O)Nc2cc(Br)c(C)cc2OC[C@@H]2CNCCO2)cn1`, the Potency is 1180 nM (active).

In the case of `CC(=O)O[C@H]1C[C@@H]2CC[C@H]3[C@H]4C[C@H]([N+]5(C)CCCCC5)[C@@H](OC(C)=O)[C@@]4(C)CC[C@@H]3[C@@]2(C)C[C@H]1[N+]1(C)CCCCC1`, the Potency result was “inactive”.

As for `O=C1NC(=O)[C@@H](c2cn3c4c(cccc24)CCC3)[C@H]1c1c[nH]c2ccccc12`, the Potency was 66.2 nM (active).

In the case of `O=C(O)CCCCC(CCSCc1ccccc1)SCc1ccccc1` (configuration not stated), the Potency is 18700 nM (active).

For the compound `OCC(O)C(O)C(O)CO` (configuration not stated), the Potency entry is “inactive”.

Take `Cc1c2oc3c(C)ccc(C(=O)NC4C(=O)NC(C(C)C)C(=O)N5CCCC5C(=O)N(C)CC(=O)N(C)C(C(C)C)C(=O)OC4C)c3nc-2c(C(=O)NC2C(=O)NC(C(C)C)C(=O)N3CCCC3C(=O)N(C)CC(=O)N(C)C(C(C)C)C(=O)OC2C)c(N)c1=O` (configuration not stated) (I: TVP[Sar][NMeV] / II: TVP[Sar][NMeV]; ester I:1-I:C, II:1-II:C; linker I:N-II:N via Actinocin(9to1); configuration not given here): the Potency entry was “inactive”.

Regarding `CC(=O)N1CCN(c2ccc(OCc3nn(C)c(C)c3-c3cccc4c(CCCOc5cccc6ccccc56)c(C(=O)O)n(Cc5cccnc5)c34)cc2)CC1`, the Potency is 118 nM (active).

On to `O=C1NC(O)CCN1[C@@H]1O[C@H](CO)[C@H](O)[C@H]1O` (some centres not stated), for which the Potency entry was “inactive”.

Regarding `CCNC(=O)Nc1ccc(-c2nc3c(c(N4CCOC[C@H]4C)n2)CCN(C2COC2)C3)cc1`, the Potency was 1050 nM (active).

In the case of `O=C1c2cccc(O)c2C(=O)c2c(O)cc(CO)cc21`, the Potency entry was “inactive”.

In the case of `O=C1NC(=O)C(=Cc2ccc3nccc(-c4ccncc4)c3c2)S1`, the Potency is 118 nM (active).

`CN(C)c1ccc2cc(C(=O)N[C@@H](CCCN=C(N)CCl)C(=O)NCc3ccccc3)ccc2c1`: the Potency is 4180 nM (active).

As for `Cn1cc(C2=C(c3c4n(c5ccccc35)CCC(CN)C4)C(=O)NC2=O)c2ccccc21` (configuration not stated), the Potency is 7430 nM (active).

On to `OCc1ccccc1O[C@@H]1O[C@H](CO)[C@H](O)[C@H](O)[C@H]1O`, for which the Potency entry is “inactive”.

For `c1cc(CN2CCCNCCNCCCNCC2)ccc1CN1CCCNCCNCCCNCC1`, the Potency result was “inactive”.

With `O=[N+]([O-])c1cn2c(n1)OC[C@@H](OCc1ccc(OC(F)(F)F)cc1)C2`, the Potency entry was “inactive”.

In the case of `O=C(C=CC#Cc1cccc(NS(=O)(=O)c2ccccc2)c1)NO`, the Potency is 1180 nM (active).

For `CCOC(=O)C=C[C@H](C[C@@H]1CCNC1=O)NC(=O)[C@@H](CC(=O)[C@@H](NC(=O)c1cc(C)on1)C(C)C)Cc1ccc(F)cc1`, the Potency entry was “inactive”.

Turning to `CO[C@@H]1[C@@H](O)[C@H](O)[C@@H](n2c3c(Cl)cccc3c3c4c(c5c6cccc(Cl)c6[nH]c5c32)C(=O)NC4=O)O[C@@H]1CO`, the Potency is 5260 nM (active).

As for `CC(=O)OCC(=O)[C@@]12N=C(C)O[C@H]1C[C@H]1[C@@H]3CCC4=CC(=O)C=C[C@]4(C)[C@@H]3[C@@H](O)C[C@@]12C`, the Potency is 1050 nM (active).

As to `O=S(=O)(O)CCSSCCS(=O)(=O)O`, the Potency entry was “inactive”.

As for `COc1cc(OC)c(C=CS(=O)(=O)Cc2ccc(OC)c(NCC(=O)O)c2)c(OC)c1`, the Potency was 74.3 nM (active).

For `O=C(C=Cc1ccc(CN(CCO)CCc2c[nH]c3ccccc23)cc1)NO`, the Potency is 93.5 nM (active).

As for `O=C1CSC(=O)N1C(CCc1ccncc1)COc1ccc(-c2cccc([N+](=O)[O-])c2)cc1` (configuration not stated), the Potency result was “inactive”.

With `CC[C@]12C=CCN3CC[C@@]4(c5cc([C@@]6(C(=O)OC)C[C@H]7C[C@@H](C(C)(F)F)CN(Cc8c6[nH]c6ccccc86)C7)c(OC)cc5N(C)[C@H]4[C@@](O)(C(=O)OC)[C@H]1OC(C)=O)[C@@H]32`, the Potency was 4.2 nM (active).

Take `C=C(C)[C@@H]1CC[C@]2(C(=O)O)CC[C@]3(C)[C@H](CC[C@@H]4[C@@]5(C)CC[C@H](O)C(C)(C)[C@@H]5CC[C@]43C)[C@@H]12`: the Potency result was “inactive”.
